# Assay results taken from the supplement of paper PMC6555819.
# Tests used:
# Assay in all cases: PBM binding z-score (relative to random genomic background probes); higher = stronger binding; sequences stand for … in GC…GCGATTGACAGCGTAGAATGAAGG
# [1] = tested on: FXR:RXRa (NR concentration 270 nM, RXRa partner concentration 90 nM)
# Outline: (§1)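 Custom Agilent 4×180K protein-binding microarrays carried double-stranded probes. Their 34-nt variable regions held direct-repeat seeds, single-nucleotide variants, half-site ablations and random human genomic background sequences. Arrays were incubated 1 h with ligand-free nuclear receptor dimers in PBS pH 7.4, 2% milk, 0.02% Triton X-100, 1 mM DTT, 0.2 mg/mL BSA and 0.4 mg/ml salmon testes DNA. Antibodies against each partner (one per run) detected binding, and scanned fluorescence was regression-normalized. Binding z-scores use random background probes as reference.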
# [2] = tested on: LXRa:RXRa (NR concentration 270 nM, RXRa partner concentration 90 nM)
# Outline: as §1
# [3] = tested on: LXRa homodimer (NR concentration 270 nM)
# Outline: as §1
# [4] = tested on: LXRb:RXRa (NR concentration 270 nM, RXRa partner concentration 90 nM)
# Outline: as §1
# [5] = tested on: LXRb homodimer (NR concentration 270 nM)
# Outline: as §1
# [6] = tested on: PPARa:RXRa (NR concentration 270 nM, RXRa partner concentration 90 nM)
# Outline: as §1
# [7] = tested on: PPARg:RXRa 270nM:90nM, anti-RXR (NR concentration 270 nM, RXRa partner concentration 90 nM)
# Outline: as §1
# [8] = tested on: PPARg:RXRa 30nM:10nM, anti-RXR (NR concentration 30 nM, RXRa partner concentration 10 nM)
# Outline: as §1
# [9] = tested on: PPARg:RXRa 90nM:30nM, anti-RXR (NR concentration 90 nM, RXRa partner concentration 30 nM)
# Outline: as §1
# [10] = tested on: PPARg:RXRa DBDmut IVT, anti-RXR (DBD mutation: RXRa K156A/R161A, NR concentration 270 nM, RXRa partner concentration 90 nM)
# Outline: as §1
# [11] = tested on: PPARg:RXRa IVT, anti-PPARg (NR concentration 270 nM, RXRa partner concentration 90 nM)
# Outline: as §1
# [12] = tested on: PPARg DBDmut IVT, anti-PPARg (DBD mutation: PPARg1 K132A/R137A, NR concentration 270 nM)
# Outline: as §1
# [13] = tested on: PPARg homodimer (NR concentration 180 nM)
# Outline: as §1
# [14] = tested on: PXR:RXRa (NR concentration 270 nM, RXRa partner concentration 90 nM)
# Outline: as §1
# [15] = tested on: PXR homodimer (NR concentration 270 nM)
# Outline: as §1
# [16] = tested on: RARa:RXR (NR concentration 270 nM, RXRa partner concentration 90 nM)
# Outline: as §1
# [17] = tested on: RARa homodimer (NR concentration 270 nM)
# Outline: as §1
# [18] = tested on: RARb:RXRa (NR concentration 270 nM, RXRa partner concentration 90 nM)
# Outline: as §1
# [19] = tested on: PPARg DBDmut:RXRa IVT, anti-PPARg (DBD mutation: PPARg1 K132A/R137A, NR concentration 270 nM, RXRa partner concentration 90 nM)
# Outline: as §1
# [20] = tested on: PPARg:RXRa (NR concentration 180 nM, RXRa partner concentration 90 nM)
# Outline: as §1
Sequence,PBM binding z-score [1],PBM binding z-score [2],PBM binding z-score [3],PBM binding z-score [4],PBM binding z-score [5],PBM binding z-score [6],PBM binding z-score [7],PBM binding z-score [8],PBM binding z-score [9],PBM binding z-score [10],PBM binding z-score [11],PBM binding z-score [12],PBM binding z-score [13],PBM binding z-score [14],PBM binding z-score [15],PBM binding z-score [16],PBM binding z-score [17],PBM binding z-score [18],PBM binding z-score [19],PBM binding z-score [20]
CGAACTAGGTCAAAGGACACTGAAAGGCGACGTA,4.53,2.6,0.187,2.15,-0.198,5.49,8.98,10.1,10.8,8.08,8.34,1.03,3.64,1.6,-0.0402,2.85,0.514,3.86,–,–
CAAACTAGGTCACAGAGGTCAAAGTTCGTGCGTA,7.37,6.84,7.98,6.7,2.18,6.83,8.37,6.72,8.5,8.27,8.9,5.18,6.43,–,12.2,–,3.28,5.29,4.88,–
CGTCCAAGGTCAAAGGTCAGGGAAGAGATGACGG,8.68,6.78,3.32,6.96,1.53,–,9.03,8.32,9.6,3.65,6.24,0.451,3.19,7,1.61,8.27,2.57,–,1.42,11
CAAACTAGGTCACCGGAAGGTCAAAGTTCGCATG,6.72,6.36,5.74,5.3,1.86,6.44,8.11,6.06,8.3,8.66,9.06,1.26,7.21,6.49,3.62,–,3.06,5.44,4.1,–
CCTGCTAGGTCAAGGGTCAGCTAAAGCAGCTCGC,6.02,4.62,0.429,3.85,-0.198,5.91,8.48,7.78,9.4,4.08,5.78,-0.955,2.95,4.65,0.026,–,0.368,4.96,0.536,–
CAATCTAGGTCACAGAGGTCAAAGTCCGTGCGTA,7.18,7.04,7.96,6.3,2.8,6.7,8.69,7.34,9.13,9.1,9.25,5.24,7.14,–,11.9,7.89,3.61,5.46,7.18,–
CGTCCAAGGTCAATGCTAGCTCAGTGAAAGCATT,6.48,4.48,0.31,3.45,0.696,4.83,4,0.365,2.62,3.17,3.23,-0.858,0.0664,3.48,0.507,3.92,0.334,5.02,-0.245,–
GCTTACGGGTCAAAGGTTATGGCATGAATAGAAT,6.72,5.85,0.622,5.65,0.792,6.79,9.38,9.74,10.5,5.17,5.79,1.1,3.11,6.13,0.477,8.41,1.41,4.56,1.49,–
CCTACTGGGCCAAAGGTCATAGATTCCAATGCTC,4.64,4.61,3.46,4.47,0.244,6.34,10.5,11,11.5,5.3,7.19,-0.0407,4.53,5.14,1.46,6.41,1.47,4.4,0.0659,–
ATATGTAGGTCAGGGTCATTCAGAAAGTAGGGAA,5.82,4.89,1.68,5.11,2.07,6.06,7.66,6.11,7.76,7.87,8.62,2.1,3.22,4.42,1.93,5.05,2.85,4.49,–,–
ACTAGTAGGCCAAGGGTCACTCAAGATTAGTCCG,2.69,2.91,0.417,2.98,0.0422,5.64,9.26,10.9,10.4,5.4,6.33,1.01,2.17,3.24,-0.0548,4.2,0.166,3.61,0.82,–
CGTCCAAGGTCAGCAGGTCAGAGAAAGCGACGTG,6.51,4.01,0.793,3.26,-0.208,4.78,5.15,1.61,3.69,3.52,3.72,-0.591,6.44,4.02,0.651,5.74,2.67,5.39,0.0227,–
AGTCAAAGTTCAGGACGAGGTAATGTAAAGCACG,4.1,3.43,1.28,1.77,0.372,–,4.68,2.03,4.01,-0.319,1.45,0.146,1.53,3.18,1.4,2.5,0.661,4.23,-0.174,4.31
CCTACTGGGCCAAGGTCTTTGATCAGTCAAAGCA,-0.503,-0.304,-0.544,-0.54,-0.812,–,1.32,0.0343,0.749,3.2,3.33,-1.46,0.00705,-0.407,-0.601,-0.344,-0.879,–,-0.858,0.806
